Assay outcomes as filed in PubChem BioAssay.
HT1080 IDH1KD tx – HT-1080 IDH1 knockdown cell toxicity (counter line) | HT-1080 IDH1 knockdown viability, ATP luminescence, 48 h | Potency, µM (top dose mostly 46.1 µM), inactives show at the highest dose activity, negative = toxicity, hits mostly cytotoxic | hit rate 2% among 360,000 | AID 686971;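 further: 0% = DMSO wells and -100% = cell-free medium wells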
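After a 2 h attachment period, IDH1KD HT-1080 cells took pin-transferred compound for 48 h at 37 °C; ATP-based luminescence after 10 min room-temperature reagent incubation reported viability.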
KB-V1 cytotox – KB-V1 MDR subline cytotoxicity. AID 1347076. hit rate 3.4% among 400,000. KB-V1 MDR cells viability, CellTiter-Glo, 72 h. Potency, µM (series often up to 46.1 µM), most hits filed as cytotoxic; further: on the % scale 0 is the no-effect control and ±100 the full control effect; nearly all actives have a fitted effect of over 60% in size
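Cytotoxicity toward P-gp-expressing KB-V1 cells was determined as loss of CellTiter-Glo luminescence after 72 h at 37 degrees C. Compounds were tested in quantitative HTS format across a concentration range, with curves fitted to normalized data.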
KB-3-1 tox – KB-3-1 parental cell cytotoxicity. KB-3-1 viability, CellTiter-Glo ATP luminescence, 72 h. hit rate 1.4% among 400,000. Potency, µM (top dose mostly 46.1 µM), most hits filed as cytotoxic. AID 1347075; further: on the % scale 0 is the no-effect control and ±100 the full control effect; nearly all actives have a fitted effect of over 60% in size
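Multi-concentration cytotoxicity screen in KB-3-1 cells grown in DMEM lacking phenol red with 10% FBS. After 72 h at 37 °C with compound, ATP-dependent luminescence was recorded.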
ATXN2 expr inh – ATXN2 expression inhibition | Potency, µM (highest dose often 57 µM), for inactives: at the highest dose activity change, negative = inhibition, hits mostly inhibitors | HEK-293 ATXN2-luciferase reporter, luminescence, 24 h | hit rate 0.72% among 360,000; further: on the % scale 0 is the no-effect control and ±100 the full control effect; nearly all actives have a fitted effect of over 55% in size
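qHTS (up to 57 uM final) was run with 24 h compound exposure of reporter cells at 37 °C. Each well was multiplexed: SteadyGlo luminescence measured ATXN2-luciferase expression after a fluorogenic Gly-Phe-AFC viability readout (25 uM final).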
S2 tox – cell viability loss in ATXN counter-screen | S2 cells (HEK-293 line with an ATXN2-luciferase reporter) viability, CellTiter-Fluor protease fluorescence, 24 h | Potency, µM (highest dose often 56.7 µM), hits mostly cytotoxic | hit rate 0.49% among 400,000 | AID 651635; further: nearly all actives have a fitted effect of over 40% in size
HT1080NT lethal – kills 2HG-producing HT-1080-NT fibrosarcoma cells. HT-1080-NT fibrosarcoma viability, CellTiter-Glo ATP luminescence, 48 h. Potency, µM (titrated, usually from 46.1 µM), for the others: at the highest dose activity, negative = less viability, actives largely listed as cytotoxic. hit rate 1.6% among 360,000;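 further: NT is the 2HG producing partner of a matched IDH1 knockdown line; 0% = DMSO-treated cells and -100% = media-only wells without cells; nearly all actives have a fitted effect of over 55% in size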
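Viability by CellTiter-Glo luminescence after 48 h compound exposure at 37C of HT-1080-NT cells (750/well, RPMI, 5% FBS). % activity scaled between DMSO wells and medium-only wells, then curve-fitted and categorized by curve class.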
Starred values were filed as active, the others as inactive; i = inactive; ? = inconclusive; / = no result given; ! = not active in a repeat; [ ] = another dose, or the depositor's remark. In the library only some 6.2% were active in any assay of this set; here they are far more common. The call rests on the fitted dose curve; in most records, active means well fitted curve in the direction sought with a large enough effect; inconclusive means small, poorly fitted or top-dose-only effect, or another doubt; inactive means no such curve, though single readings can be large; an effect the other way counts as inactive or inconclusive. Potency means the concentration at half of the fitted maximal effect.

SMILES | HT1080 IDH1KD tx | KB-V1 cytotox | KB-3-1 tox | ATXN2 expr inh | S2 tox | HT1080NT lethal
COc1nc(Nc2nc3ccccc3c(=O)[nH]2)nc2ccc(C)cc12 | 1.3µM* | ? | ? | 50.0% | ? | 1.3µM*
O=c1c2cc(N3CCOCC3)ccc2[nH]c(=S)n1Cc1ccc(Cl)cc1 | -0.9% | 20.6µM* | i | 46.6% | i | 2.9%
C[C@@H]1CN(Cc2ccc3c(c2)CN(C(=O)CCc2nc4ccc(F)cc4[nH]2)CCO3)C[C@H](C)O1 | / | / | / | / | i | /
COc1cc2c(cc1OC)C(COc1cccc(C(F)(F)F)c1)NCC2 (configuration not stated) | -22.4% | i | i | 2.9% | i | 3.3%
Cc1cc(C)cc(OCc2ccc(C(=O)N3N=C(C(F)F)CC3(O)C(F)F)o2)c1 (configuration not stated) | -10.4% | ? | i | -11.9% | i | -8.8%
CC(C)(C)C1CCC2(CC1)NC(=S)N(c1ccccc1)N2 (configuration not stated) | 5.8µM* | i | ? | 1.8% | i | ?
CCOc1ccc2c(c1)OC(c1ccc(OC)cc1)(C(F)(F)F)NC2=O (configuration not stated) | 4.61µM* | 5.17µM* | 5.17µM* | 22.5% | ? | ?
CC(=Nc1ccccc1)C1=C(O)CSC1=O | -23.6% | i | i | 29.1% | i | 8.7%
COc1ccccc1C(=O)N[C@@H]1c2ccccc2C2(CCN(Cc3cccnc3)CC2)[C@H]1O | / | / | / | / | i | /
COc1ccc2nc3sc(C(=O)N4CCN(c5ccccc5)CC4)cc3cc2c1 | / | i | i | -3.5% | i | /
O=C1C[C@H]2C=CCc3cccc(c32)CN1Cc1cccc(F)c1 | / | i | i | / | / | /
Cc1ccc(-c2nc3nc(C)cc(Nc4ccccc4O)n3n2)cc1 | / | ? | i | 6.0% | i | /
Cc1ccc(C2=NN(C(=O)c3ccccc3F)C(c3ccccc3F)C2)cc1 (configuration not stated) | 13µM* | ? | ? | -34.3% | i | 13µM*
C/C(=N\NC(=O)C12CCC(C)(C(=O)O1)C2(C)C)c1ccccc1O (configuration not stated) | ? | ? | ? | 28.2µM* | i | ?
Cc1cccc(C)c1NC(=O)C(CCc1ccccc1)N1CCN(C)CC1 (configuration not stated) | 6.5% | ? | i | / | / | -9.7%
CCOC(=O)N1CCN(Cc2ccc3c(c2)CN(C(=O)c2ccc4ncccc4c2)CCO3)CC1 | / | / | / | / | i | /
O=c1cc(-c2ccccc2)cc(-c2ccccc2)n1O | ? | i | i | 14.1µM* | 15.8µM* | -29.3%
Cc1ccc2c(c1)nnn2C1CCN(S(=O)(=O)c2cccc(S(=O)(=O)N(C)C)c2)CC1 | -17.5% | i | i | -36.9% | i | -21.5%
O=C(c1cccc(S(=O)(=O)N2CCOCC2)c1)N1CCN(c2ccccc2)CC1 | 11.2% | 18.4µM* | i | 1.6% | i | 5.6%
COc1ccc(CC(=O)Nc2nc(-c3ccc(OC)c(OC)c3)cs2)cc1OC | -28.8% | ? | i | 22.4µM* | ? | ?
CCOC(=O)c1cccc(Nc2nc(-c3cccnc3)nc3ccccc23)c1 | ? | ? | ? | ? | ? | 20.6µM*
COc1cccc(-c2cc3c(c(OC)c2)OCCN(Cc2cccn2-c2ccccn2)C3)c1 | / | / | / | / | i | /
O=C(NCCc1ccc2c(c1)OCCO2)c1cccc(F)c1 | 6.8% | i | ? | / | i | 8.9%
CCc1ccc(NC(=O)Cn2nc3c4ccccc4n(Cc4ccccc4)cc-3c2=O)cc1 | / | i | i | 12.5% | i | /
COc1ccc(NC(=O)c2ccc([N+](=O)[O-])o2)cc1 | ? | ? | 8.2µM* | 3.8% | i | -4.5%
SMILES | HT1080 IDH1KD tx | KB-V1 cytotox | KB-3-1 tox | ATXN2 expr inh | S2 tox | HT1080NT lethal
O=C(N/N=C/c1ccccn1)c1cc(-c2cccc3ccccc23)n[nH]1 | -24.1% | i | i | -21.4% | i | -28.5%
COc1ccc(-c2nnc3ccc(SC)nn23)cc1 | ? | 14.6µM* | i | -11.7% | ? | -3.5%
COc1ccc(NC(=O)CSc2nccn2C)c([N+](=O)[O-])c1 | 14.0% | i | i | 44.8% | i | 15.2%
COc1ccccc1N1CCN(C(=O)Cn2ncc3ccsc3c2=O)CC1 | / | i | i | -8.2% | i | /
COc1ccc(/C=C2\SC(=O)N(CCNC(=O)Cc3coc4cc(OC)ccc34)C2=O)cc1 | -6.5% | 5.8µM* | ? | 28.5% | i | -9.8%
COc1ccc(C(CNC(=O)C(CCSC)NC(=O)c2ccccc2Cl)N2CCCC2)cc1 (configuration not stated) | -1.6% | ? | i | / | i | -1.0%
O=C(Cn1c(-c2cccs2)cc2ccccc21)N1CCN(c2ccccc2F)CC1 | / | i | i | 4.4% | i | /
O=C(O)CCn1ccc2cc(S(=O)(=O)N3CCCCC3)ccc21 | / | i | i | 7.0% | i | /
COc1ccc(NC(=S)N2CCN(c3ccc4c(c3)C3CCN(C(=O)OCc5ccccc5)C4C3)CC2)c(OC)c1 (configuration not stated) | -26.3% | ? | i | 12.1% | i | -2.5%
CCCCc1ccc(S(=O)(=O)NC(=O)C2(C)CCN2C(=O)C/C=C/c2ccccc2)cc1 (configuration not stated) | -1.8% | i | i | -15.0% | i | 3.1%
CC(=O)N1CCCc2cc(S(=O)(=O)N3CCCC(C(=O)N4CCN(c5cc(C)ccc5C)CC4)C3)ccc21 (configuration not stated) | ? | ? | ? | 20µM* | 25.1µM*! | ?
Cc1ccc(P(C)(=O)c2ccc(C)cc2)cc1 | 18.8% | i | i | 12.2% | i | 8.6%
CC#CCN(Cc1ccco1)C(=O)C1CCC(=O)N(CCc2cccc(F)c2)C1 (configuration not stated) | 6.7% | i | i | / | / | 12.6%
CN(Cc1ccccc1)c1nc(-c2ccc([N+](=O)[O-])cc2)nc2ccccc12 | -3.3% | i | i | -11.2% | i | 1.5%
C1=C(c2ccc3c(c2)CN(Cc2cccn2-c2ncccn2)CCO3)Cc2ccccc21 | / | / | / | / | i | /
COc1cc(NC(=O)c2ccccc2-c2ccccc2)cc(OC)c1 | 2.3% | 11.6µM* | i | -2.8% | i | 5.3%
COc1ccccc1CCNS(=O)(=O)CCNC(=O)c1ccccc1 | 3.6% | 16.4µM* | i | 4.4% | i | 5.5%
O=C(c1ccccc1OCc1ccccc1Br)N1CCN(c2ncccn2)CC1 | ? | 6.51µM* | ? | 41.1% | i | ?
CCOc1cc(-c2cc(-c3ccc(C)cc3)nc(N)c2C#N)ccc1O | 12.6µM* | 8.2µM* | 5.8µM* | ? | ? | 8.91µM*
Cc1ccc(/C=N/NC(=O)CCCOc2ccc(Cl)cc2Cl)cc1[N+](=O)[O-] | ? | i | ? | -29.2% | i | ?
O=C(NC1CCCCC1)N1CCN(c2nc(-c3ccccc3)cs2)CC1 | ? | 11.6µM* | i | ? | ? | -24.6%
CC(=O)OC[C@H]1O[C@@H](OC(C)=O)[C@H](OC(C)=O)[C@@H]1OC(C)=O | / | / | / | 6.2% | i | /
